The target of test [1] is ATP-dependent 6-phosphofructokinase (Trypanosoma brucei brucei) (UniProt O15648). As to the kind of experiment: qHTS Assay to Find Inhibitors of T. brucei phosphofructokinase: hit validation (AID 492961).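 Further: luminescence reports ADP formed as PFK phosphorylates fructose-6-phosphate with ATP; on the % scale 0 is the no-effect control and ±100 the full control effect.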 In short, it runs like this:
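Reaction: 0.1 M triethanolamine pH 8.0, 5 mM MgCl2, F6P 0.5 mM, ATP 0.1 mM, PFK 1.25 nM, 45 min RT. Read-out: ADP-Glo luminescence. Analysis: concentration-response fits, classed by r2 and efficacy.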
For orientation: In qHTS, concentration-response curves come from the screen itself.

Test [2] in a line: qHTS profiling for inhibitors of Plasmodium falciparum proliferation (AID 504749). Further: potency means the concentration at half of the fitted maximal effect.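 On activity, negative = inhibition: 0% = DMSO vehicle and full inhibition = artemisinin control.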 On all read-outs here: nearly all actives have a fitted effect of over 60% in size. The following applies: P. falciparum in erythrocytes, SYBR Green DNA, 72 h; for activity, negative = inhibition: at 28.7 µM (top of the series). The method, boiled down: (§1)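 Fluorescence of SYBR Green-bound parasite DNA, read at 485/535 nm, served as the growth measure. Infected erythrocytes were cultured with compound 72 h; artemisinin (0.29 uM) and DMSO wells defined the normalization range.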

The test system of the next test is 3D7. Described as above. The following applies: P. falciparum in erythrocytes, SYBR Green DNA, 72 h; series mostly up to 28.7 µM. In short, it runs like this: as §1
In a further test the test system is AA1029. The description is as above. Particulars: P. falciparum in erythrocytes, SYBR Green DNA, 72 h; series mostly up to 28.7 µM. The method, boiled down:
as §1

The test system of the next test is AS120. The test is described as above. Particulars: P. falciparum in erythrocytes, SYBR Green DNA, 72 h; series mostly up to 28.7 µM. The method, boiled down: as §1
The subject of a further test is ATS189. Described as above. The following applies: P. falciparum in erythrocytes, SYBR Green DNA, 72 h; series mostly up to 28.7 µM. In short, it runs like this:
as §1

A further test concerns C2A. The description is as above. The following applies: P. falciparum in erythrocytes, SYBR Green DNA, 72 h; series mostly up to 28.7 µM. In short, it runs like this: as §1
The next test deals with CP185. The test is described as above. The following applies: P. falciparum in erythrocytes, SYBR Green DNA, 72 h; series mostly up to 28.7 µM. The method, boiled down: as §1
In the next test the test system is CP191. The description is as above. The following applies: P. falciparum in erythrocytes, SYBR Green DNA, 72 h; series mostly up to 28.7 µM. In short, it runs like this:
as §1

The subject of another test is CP192. Described as above. Particulars: P. falciparum in erythrocytes, SYBR Green DNA, 72 h; series mostly up to 28.7 µM. In short, it runs like this:
as §1

Another test relates to CP194. The test is described as above. Particulars: P. falciparum in erythrocytes, SYBR Green DNA, 72 h; series mostly up to 28.7 µM. In short, it runs like this: as §1
A further test deals with CP211. The test is described as above. The following applies: P. falciparum in erythrocytes, SYBR Green DNA, 72 h; series mostly up to 28.7 µM. In short, it runs like this: as §1
For the next test, the system named is CP217. The test is described as above. The following applies: P. falciparum in erythrocytes, SYBR Green DNA, 72 h; series mostly up to 28.7 µM. In short, it runs like this: as §1
A further test deals with CP237. The test is described as above. Particulars: P. falciparum in erythrocytes, SYBR Green DNA, 72 h; series mostly up to 28.7 µM. In short, it runs like this: as §1
The subject of the next test is CP238. The description is as above. The following applies: P. falciparum in erythrocytes, SYBR Green DNA, 72 h; series mostly up to 28.7 µM. The method, boiled down:
as §1

In the next test the test system is CP247. The test is described as above. The following applies: P. falciparum in erythrocytes, SYBR Green DNA, 72 h; series mostly up to 28.7 µM. The method, boiled down:
as §1

The test system of a further test is CP252. Described as above. Particulars: P. falciparum in erythrocytes, SYBR Green DNA, 72 h; series mostly up to 28.7 µM. The method, boiled down: as §1
Another test concerns CP286. Described as above. Particulars: P. falciparum in erythrocytes, SYBR Green DNA, 72 h; series mostly up to 28.7 µM. In short, it runs like this: as §1
In the next test the test system is Dd2. The test is described as above. The following applies: P. falciparum in erythrocytes, SYBR Green DNA, 72 h; series mostly up to 28.7 µM. In short, it runs like this: as §1
The subject of another test is P94_40. The description is as above. Particulars: P. falciparum in erythrocytes, SYBR Green DNA, 72 h; series mostly up to 28.7 µM. In short, it runs like this: as §1

Structures are written as SMILES. Results filed as inconclusive are left out. Unmarked numbers belong to inactive results. Calls of active or inactive are those of the source. The call rests on the fitted dose curve; in most records, active means well fitted curve in the direction sought with a large enough effect; inconclusive means small, poorly fitted or top-dose-only effect, or another doubt; inactive means no such curve, though single readings can be large; an effect the other way counts as inactive or inconclusive.

Sequence of ATP-dependent 6-phosphofructokinase (Trypanosoma brucei brucei) (O15648 whole entry, looked up): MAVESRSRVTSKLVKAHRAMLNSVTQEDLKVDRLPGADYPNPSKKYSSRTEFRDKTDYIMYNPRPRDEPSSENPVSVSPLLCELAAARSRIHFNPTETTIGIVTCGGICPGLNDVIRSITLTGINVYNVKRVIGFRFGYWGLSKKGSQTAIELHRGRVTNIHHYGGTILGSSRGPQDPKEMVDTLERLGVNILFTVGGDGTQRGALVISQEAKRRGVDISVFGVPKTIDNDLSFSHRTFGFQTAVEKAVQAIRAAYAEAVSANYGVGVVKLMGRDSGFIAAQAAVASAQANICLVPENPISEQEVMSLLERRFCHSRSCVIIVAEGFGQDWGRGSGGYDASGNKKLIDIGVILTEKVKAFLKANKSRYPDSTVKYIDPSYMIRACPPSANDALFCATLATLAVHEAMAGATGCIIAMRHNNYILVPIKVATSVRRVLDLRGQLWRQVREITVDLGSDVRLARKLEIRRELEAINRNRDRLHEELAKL

Turning to `CO/N=C(/C(=O)N[C@@H]1C(=O)N2C(C(=O)O)=C(C[n+]3ccc(N)n3CCO)CS[C@H]12)c1csc(N)n1`, the Potency entry (in [1]; in the test with 3D7; with AA1029; with AS120; in the test with ATS189; in the test on C2A) was “inactive” in each case. The Potency entry with CP185, in the test on CP191, in the test with CP192, in the test with CP194, in the test with CP211 and in the test on CP217 was “inactive” throughout. Besides, the Potency entry in the test with CP237, with CP238, in the test with CP247, with CP252, with CP286 and in the test on Dd2 was “inactive” each time. Besides, the Potency entry in the test on P94_40 is “inactive”. The activity, negative = inhibition was 0.303% in test [2] (parasite line A) and 9.51% in test [2] (parasite line B).
For the compound `NC(=O)NC(CCC(=O)O)C(=O)O` (stereo unspecified), the Potency entry (in test [1]; in the test on 3D7; in the test with AA1029; in the test with AS120; in the test on ATS189; in the test on C2A) was “inactive” throughout. The Potency entry with CP185, in the test on CP191, in the test on CP192, with CP194, in the test with CP211 and in the test with CP217 was “inactive” each time. The Potency entry in the test on CP237, in the test with CP238, with CP247, in the test with CP252, with CP286 and with Dd2 was “inactive” each time. For the same compound, the Potency result in the test with P94_40 was “inactive”. The activity, negative = inhibition was -0.405% in test [2] (parasite line A) and 3.49% in test [2] (parasite line B).
Turning to `OCC1OC(O)C(O)C(O)C1O` (stereo unspecified), the Potency entry (in [1]; with 3D7; in the test on AA1029; with AS120; with ATS189; in the test on C2A) was “inactive” each time. The Potency entry with CP185, in the test with CP191, in the test on CP192, with CP194, in the test with CP211 and with CP217 was “inactive” in each case. Also, the Potency result in the test on CP237, in the test on CP238, in the test with CP247, with CP252, in the test with CP286 and with Dd2 was “inactive” throughout. Moreover, the Potency entry with P94_40 is “inactive”. The activity, negative = inhibition in [2] (parasite line A) was -3.4%; in test [2] (parasite line B), 8.64%.
In the case of `CO/N=C(/C(=O)N[C@@H]1C(=O)N2C(C(=O)O)=C(CSc3cnns3)CS[C@H]12)c1csc(N)n1`, the Potency result (in test [1]; with 3D7; in the test with AA1029; with AS120; in the test on ATS189; with C2A) was “inactive” throughout. Besides, the Potency result in the test with CP185, in the test with CP191, in the test on CP192, in the test with CP194, in the test with CP211 and in the test on CP217 was “inactive” throughout. Moreover, the Potency result in the test on CP237, with CP238, in the test on CP247, in the test with CP252, in the test with CP286 and with Dd2 was “inactive” throughout. Moreover, the Potency result with P94_40 was “inactive”. For the same compound, the activity, negative = inhibition in test [2] (parasite line A) is 8.36%; in test [2] (parasite line B), 11.8%.
Turning to `C=C[C@@]1(C)C[C@H](OC(=O)CSC(C)(C)CNC(=O)[C@@H](N)C(C)C)[C@@]2(C)C(C)CC[C@@]3(CCC(=O)[C@@H]32)[C@H](C)[C@H]1O` (stereo partly specified), the Potency entry in test [1] was “inactive”. Besides, the Potency in [2] (parasite line A) is 3160 nM (active); in test [2] (parasite line B), 1410 nM (active); with 3D7, 8910 nM (active); with AA1029, 1580 nM (active); with AS120 it was 3550 nM (active); in the test on ATS189 it was 11200 nM (active). Further, the Potency with C2A is 5010 nM (active); in the test with CP185 it was 1410 nM (active); in the test with CP191, 3980 nM (active); in the test with CP192, 3380 nM (active); with CP194 it was 1900 nM (active); in the test with CP211, 675 nM (active). Also, the Potency in the test with CP217 was 5620 nM (active); in the test on CP237, 1410 nM (active); in the test with CP238, 5010 nM (active); in the test on CP247 it was 4470 nM (active); with CP252, 1260 nM (active); with CP286, 447 nM (active). The Potency in the test on Dd2 was 282 nM (active); in the test with P94_40 it was 1580 nM (active).
As to `O=C(O)Cc1sc(-c2ccc(Cl)cc2)nc1-c1ccccc1`, the Potency result (in [1]; in the test on 3D7; in the test with AA1029; in the test on AS120; in the test on ATS189; in the test on C2A) was “inactive” throughout. For the same compound, the Potency entry in the test with CP185, with CP191, in the test with CP192, in the test with CP194, with CP211 and in the test with CP217 was “inactive” in each case. The Potency result with CP237, with CP238, with CP247, with CP252, in the test on CP286 and with Dd2 was “inactive” each time. In the test with P94_40, the Potency entry is “inactive”. Moreover, the activity, negative = inhibition in test [2] (parasite line A) is 4.11%; in test [2] (parasite line B), -3.92%.
